A selection: hits, their analogues and other compounds. The true share with any hit is near 5.7%.
ssDAF-12 act = S. stercoralis DAF-12 nuclear receptor activators, primary screen, cell-based, luminescence, HEK293, GRIP1 co-expression, lit1-tk-luc | 370,000 compounds, 1% hits | HEK293 ssDAF-12/GRIP1 lit1-tk-luc reporter; % of 3 µM dafachronic acid response | activation, % at 6.8 µM | Nuclear hormone receptor DAF-12 (Strongyloides stercoralis) | AID 652126, 2013;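 active means activation above the mean over all tested compounds plus 3 SD, cut at about 0.9% in these data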
DAX1 inh-1 = DAX1 (NR0B1) inhibitors on StAR promoter, primary screen, cell-based, luminescence, SF-1 (NR5A1), full-length DAX-1 | HEK293T StAR-luciferase reporter, SF-1/DAX-1 repression relief | inhibition, % at 6.8 µM | 370,000 compounds, 1.1% hits | AID 652010, 2013;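 active means inhibition above the mean over all tested compounds plus 3 SD, cut at about 3.6% in these data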;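 further: higher inhibition means more luminescence from relief of DAX-1 repression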
AHR activator = AHR activators, primary screen, cell-based, luminescence, luciferase reporter, human. Aryl hydrocarbon receptor (Homo sapiens), P35869. AHR-responsive luciferase reporter cells. activation, % at 5 µM. 320,000 compounds, 2.5% hits. AID 2796, 2010; in the data active means activation above about 47%
DAX1 inh-2 = DAX1 (NR0B1) inhibitors, primary screen, cell-based, HEK293, Gal4-DAX1, luciferase luminescence; inhibition, % at 6.75 µM; HEK293 Gal4-DAX1 luciferase reporter; AID 504766, 2011; 340,000 compounds, 0.99% hits; Nuclear receptor subfamily 0 group B member 1 (Homo sapiens), P51843;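 active means inhibition above the mean over all tested compounds plus 3 SD, cut at about 4.2% in these data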;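 further: inhibition shows as a rise in luminescence from relieved DAX1 repression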
hgDAF12 agonist = H. glycines DAF-12 receptor agonists, primary screen, cell-based, luminescence, HEK293, GAL4 fusion, UAS-luciferase; HEK293 GAL4-hgDAF12 UAS-luciferase reporter, agonist luminescence; normalized to butyrate control; Nuclear hormone receptor DAF-12 (Heterodera glycines), GAL4 fusion; 370,000 compounds, 1.8% hits; activation, % at 6.8 µM;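 active means activation above a cutoff set at the mean of all screened compounds plus 3 SD, cut at about 10% in these data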
hcDAF12 agonist = H. contortus DAF-12 nuclear receptor activators, primary screen, cell-based, luminescence, HEK293, lit1-tk-luc reporter. AID 652067, 2013. HEK293 hcDAF-12 lit1-tk-luc reporter; 0% DMSO, 100% Δ7-dafachronic acid. 370,000 compounds, 1.4% hits. activation, % at 6.8 µM;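 active means activation above the mean of all tested compounds plus 3 SD, cut at about 5.5% in these data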
AHR act confirm = AHR activators, confirmation, cell-based, luminescence, luciferase reporter, human; shares compounds with AHR activator; human cells, AHR-responsive luciferase reporter; activation, % at 9 µM; 2,300 compounds, 87% hits; in the data active means activation above about 49%;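 further: HepG2 hepatoma cells carrying a DRE-driven firefly luciferase reporter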
PXR act counter = human PXR activators, counter-screen for AHR activator project, cell-based, luciferase luminescence; 2,300 compounds, 88% hits; cell-based PXR reporter; activation, % at 11.6 µM; shares compounds with AHR activator; in the data active means activation above about 11%;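 further: human hepatoma DPX-2 cells expressing full-length human PXR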
Target sequence (O75469 whole entry, looked up): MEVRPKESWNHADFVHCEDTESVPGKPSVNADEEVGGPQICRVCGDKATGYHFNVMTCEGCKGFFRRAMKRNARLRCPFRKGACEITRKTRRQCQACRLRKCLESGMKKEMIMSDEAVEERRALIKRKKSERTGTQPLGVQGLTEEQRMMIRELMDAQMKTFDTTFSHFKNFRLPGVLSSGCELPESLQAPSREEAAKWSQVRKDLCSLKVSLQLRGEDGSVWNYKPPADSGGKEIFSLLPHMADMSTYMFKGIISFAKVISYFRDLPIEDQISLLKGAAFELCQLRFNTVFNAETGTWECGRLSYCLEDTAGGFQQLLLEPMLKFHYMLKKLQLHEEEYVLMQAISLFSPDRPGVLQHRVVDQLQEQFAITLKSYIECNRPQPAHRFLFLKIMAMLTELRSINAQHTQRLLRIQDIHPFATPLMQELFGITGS
A number is an active result; n = inactive; x = not tested or not shown.

SMILES	ssDAF-12 act	DAX1 inh-1	AHR activator	DAX1 inh-2	hgDAF12 agonist	hcDAF12 agonist	AHR act confirm	PXR act counter
Cn1nc(C(=O)Nc2ccccc2N2CCCC2)c2ccccc2c1=O	n	n	114.0	n	n	n	81.8	73.9
O=C(Nc1cc([N+](=O)[O-])ccc1Cl)c1ccc2c(c1)OCO2	n	n	106	n	n	n	100	23
Cc1[nH]c2ccccc2c1C(=O)/C=C\c1ccccc1Cl	n	n	157	n	n	n	112	78
COc1cc2[nH]c(=S)n(Cc3ccco3)c(=O)c2cc1OC	n	n	82.1	n	n	n	83.8	71.8
Cc1ccc([N+](=O)[O-])cc1NC(=O)c1ccccc1	n	n	n	n	n	n	x	x
COC(=O)c1cc2cc(Cl)ccc2nc1SC	n	n	n	n	n	n	x	x
CCN(c1ccccc1)S(=O)(=O)c1cccc(C(=O)OCC(=O)c2c(N)n(C)c(=O)n(C)c2=O)c1	n	n	x	n	n	n	x	x
CCCNC(=O)c1cc(C2CCCCN2S(=O)(=O)Cc2cccc(C(F)(F)F)c2)on1 (stereo not drawn)	n	n	x	x	n	n	x	x
COc1ccc(CCNC(=O)COC(=O)/C=C/c2cccs2)cc1	n	n	n	n	n	n	x	x
CCCCCCCC#Cc1ccccc1/C=N/S(=O)c1ccc(C)cc1 (stereo not drawn)	x	x	n	x	x	x	x	x
CCc1ccc2oc(-c3cc(N)cc(C)c3O)nc2c1	n	n	114.4	n	n	n	117.2	12.1
O=C(COc1ccccc1)NCC(=O)NC1=NCCS1	n	n	n	n	n	n	x	x
CCc1ccc(NC(=O)c2sccc2-n2cccc2)cc1	n	n	102	n	n	n	141	41
O=[N+]([O-])c1ccc(S(=O)(=O)Nc2ccc(-c3ccccc3)cc2)cc1	n	n	x	n	n	n	x	x
NC(=O)C1CC(=O)N(c2ccc(OCc3ccc(Cl)cc3Cl)cc2)C1 (stereo not drawn)	n	n	n	n	n	n	x	x
CS(=O)(=O)c1ccc(Cl)c(NC(=O)COC(=O)CCCN2C(=O)c3cccc4cccc(c34)C2=O)c1	n	n	n	n	n	n	x	x
O=C(CCc1ccccc1)Nc1cc(C(=O)O)cc(C(=O)O)c1	n	n	n	n	n	n	x	x
COC(=O)/C(=C/c1ccc2c(c1)c1ccccc1n2C)NC(=O)c1ccccc1	n	n	82	n	n	n	104	97
Cc1nc(N)sc1-c1csc(Nc2ccccc2)n1	n	n	81.2	n	n	n	147.0	19.9
Oc1[nH]c2ccccc2c1N=Nc1ccc(F)cc1	n	n	94.0	n	11.8	n	91.2	n
O=c1c2ccccc2ncn1-c1ccc(Cl)cc1	n	n	112	n	n	n	115	n
COc1ccc2cc3c(N)nn(C(=O)c4ccccc4Cl)c3nc2c1	n	n	n	n	n	n	x	x
COc1cc(/C=N/Nc2nc3ccccc3[nH]2)cc(OC)c1O	n	n	81.4	n	n	n	n	n
O=C1N/C(=N\c2ccccn2)SC1Cc1ccccc1Cl (stereo not drawn)	n	n	80	n	n	n	89	34
O=C(COn1nnc2ccccc21)N1CCN(Cc2ccccc2)CC1	n	n	n	n	n	n	x	x
SMILES	ssDAF-12 act	DAX1 inh-1	AHR activator	DAX1 inh-2	hgDAF12 agonist	hcDAF12 agonist	AHR act confirm	PXR act counter
CCCCN1C(=O)c2ccccc2NC1c1ccc(OC)c(COc2ccc(NC(C)=O)cc2)c1 (stereo not drawn)	n	x	x	x	n	n	x	x
Cc1c(C(=O)N2CCN(Cc3cccs3)CC2)oc2ccccc12	n	n	n	n	n	n	x	x
COc1ccc2nccc(/C=C/c3ccnc4ccc(OC)cc34)c2c1	n	n	104.8	x	n	n	95.6	33.7
O=C(CSc1ccc(-c2ccccn2)nn1)N1CCCC1	n	n	n	n	n	n	x	x
CC1(C)CC(C(CC(=O)N2CCCC2)Cc2ccccc2)CCO1 (stereo not drawn)	n	n	n	n	n	n	x	x
NNc1nc(-c2ccccc2)cs1	n	n	79.8	n	n	6.0	81.8	26.7
COc1ccc(N2CCN(C(=O)c3cc4c(-c5ccc(Cl)cc5)nn(C)c4s3)CC2)cc1	n	n	90.1	n	n	6.0	121.3	33.1
O=c1c2ccccc2cnn1-c1ccc(Cl)nn1	n	n	n	n	n	n	x	x
Clc1ccc(C2=NN=C3COc4ccccc4N3C2)cc1	n	n	87.8	n	n	n	117.7	23.9
O=C(N/N=C/c1cc2c(cc1[N+](=O)[O-])OCO2)c1ccc2c(c1)OCO2	n	n	n	n	n	n	x	x
[O-][n+]1c2ccccc2c2n1CCN1CCOC21c1ccc(Cl)cc1 (stereo not drawn)	n	n	80	n	n	n	118	65
Cc1ccc(NC2=C(NC(=O)c3ccccc3)C(=O)c3ccccc3C2=O)cc1Cl	n	n	104	n	n	n	106	93
CN=C(Nc1ccc(Cl)cc1)c1cccc(C(F)(F)F)c1	n	n	83.7	n	n	n	89.0	55.6
CCc1cccc2sc(NC(=O)C3CC3)nc12	n	n	91	n	n	n	119	13
COc1ccc(-c2cnc3c(NC(C)=O)cc(-c4ccc(S(C)(=O)=O)cc4)cn23)cc1OC	n	n	x	x	n	n	x	x
O=C(Nc1ccccc1)c1cc([N+](=O)[O-])ccc1NCc1cccnc1	n	n	83	n	n	n	104	41
Cc1cc(Nc2ccc(Br)cc2)n2nc(C)nc2n1	n	n	107	n	n	n	88	x
Oc1c(Cl)cccc1C=Nc1cc(C(F)(F)F)ccc1N1CCCC1	n	n	n	n	n	n	x	x
CC(C)(C)c1ccc(-c2nc(C#N)c(NCCCn3ccnc3)o2)cc1	n	n	n	n	n	n	x	x
COc1cc(NS(=O)(=O)c2ccc(Br)s2)cc(OC)c1	n	n	n	n	n	n	x	x
